# Results filed as inconclusive are left out. Entries that show only a call come without a potency. Active and inactive are the calls of the source. The call rests on the fitted dose curve; in most records, active means well fitted cell-killing curve with a large enough effect; inconclusive means small, poorly fitted or top-dose-only effect, or effect the other way; inactive means no such curve, though single readings can be large or run the other way.
# Test: MultiTox-Fluor Cytotoxicity Assay - LYMP1-002 - Dead Cells (AID 960); further: nearly all actives have a fitted effect of over 60% in size
# Details: LYMP1-002 lymphoblastoid cells, dead-cell protease fluorescence; series mostly up to 46.1 µM
# Description: NIH Chemical Genomics Center [NCGC]
# NIH Molecular Libraries Screening Centers Network [MLSCN]
# National Institutes of Environmental Health Sciences [NIEHS]
# National Toxicology Program [NTP]
# We have developed a 1536-well cell-based assay for quantitative high throughput screening (qHTS) against a number of cell lines to determine in vitro cytotoxicity of small molecules. This particular assay uses a human lymphoblastoid cell line (LYMP1-002) purchased from Coriell Institute.
# NCGC Assay Protocol Summary:
# The MultiTox-Fluor Cytotoxicity Assay (Promega) is a homogeneous method to simultaneously measure the relative number of live and dead cells in culture by detecting changes in cell membrane integrity. There are two fluorogenic peptide substrates in the assay reagent. Viable cells are determined when the cell-permeant substrate (GF-AFC) enters the cell and is cleaved by protease from live cells resulting in liberated fluorophore. This live-cell protease activity restricted to viable cells is proportional to cell number. The dead cells are determined by using fluorogenic cell-impermeant peptide substrate (bis-AAF-R110) which cleaved by dead cell proteases leaking from damaged cell membrane.
# Using the MultiTox-Fluor Cytotoxicity Assay, the relative number of dead cells was measured in the lymphoblastoid cell line with complete culture medium following compound treatment for 16 hours. The assay was performed in opaque black Kalypsys 1536-well plates. In the screen, tetraoctylammonium bromide was used as positive control. Library compounds were measured for their ability to cause acute toxicity in the cell line, as reflected by an increase in dead cell protease activity, in a concentration-dependent manner. Data were normalized to the controls for basal activity (DMSO only) and 100% stimulation (15 uM tetraoctylammonium bromide). AC50 values were determined from concentration-response data modeled with the standard Hill equation.
# qHTS protocol for MultiTox-Fluor Cytotoxicity assay
# [Step] [Parameter] [Value] [Description]
# 1. Reagent; 5 uL; 2500 lymphoblastoid cells/well
# 2. Time; 5 hr; 37 C incubation
# 4. Controls; 23 nL; Tetraoctylammonium bromide 6.4pM to 92 uM
# 5. Time; 16 hr; 37 C incubation
# 6. Reagent; 5 uL; MuliTox-Fluor Assay reagent
# 7. Time; 60 min; Room Temperature
# 8. Detection; dead-cell fluorescence (Ex/Em=485/520); EnVision plate reader
# Keywords: cytotoxicity, lymphoblastoid cell line, fluorescence, NTPHTS, NTPHTS_NCGC, NIEHS, EPA, DSSTox, MLSMR, MLSCN, NIH Roadmap, qHTS, NCGC
# Potency means the concentration at half of the fitted maximal effect.
row,SMILES,Potency
1,O=C/C=C/c1ccccc1,inactive
2,C[C@H]1CCC[C@H](O)CCCCCc2cc(O)cc(O)c2C(=O)O1,inactive
3,O=Cc1ccco1,inactive
4,COc1ccc2c(c1OC)C(=O)OC2C1c2cc3c(cc2CCN1C)OCO3 (stereo unspecified),inactive
5,CCCCCCCCOC(=O)c1ccccc1C(=O)OCCCCCCCC,inactive
6,O=CC=O,inactive
7,CCOC(=O)c1ccccc1C(=O)OCC,inactive
8,S=C=S,inactive
9,O=[N+]([O-])c1ccc(F)c([N+](=O)[O-])c1,inactive
10,Clc1ccccc1Cl,inactive
11,ClCC1CO1 (stereo unspecified),inactive
12,[O]=[Cr](=[O])([OH])[O][Cr](=[O])(=[O])[OH],inactive
13,C=CCN=C=S,inactive
14,CCCCCl,inactive
15,Oc1cc(Cl)c(Cl)cc1Cl,inactive
16,O=C(O)C(Cl)(Cl)Cl,inactive
17,NNC(N)=O,inactive
18,O=C1CCO1,inactive
19,CC(C)CCON=O,inactive
20,O=C1C2CC=CCC2C(=O)N1SC(Cl)(Cl)Cl (stereo unspecified),5.01 µM (active)
21,COC1=CC(=O)O[C@@H](/C=C/c2ccccc2)C1,inactive
22,C[C@H]1CC[C@@H]2[C@@H](C)[C@H]3[C@H](C[C@H]4[C@@H]5CC=C6CC(O[C@@H]7O[C@H](CO)[C@H](O)[C@H](O[C@@H]8O[C@H](CO)[C@@H](O)[C@H](O)[C@H]8O)[C@H]7O[C@H]7O[C@@H](C)[C@H](O)[C@@H](O)[C@H]7O)CC[C@]6(C)[C@H]5CC[C@]34C)N2C1 (stereo partly specified),inactive
23,[O]=[Cd],inactive
24,O=[N+]([O-])c1ccccc1,inactive
25,ClC(Cl)(Cl)Cl,inactive
26,CC(C)(C)c1cc(O)ccc1O,inactive
